How the values were obtained:
[1] = target: T1, GST-Nv-NF-kB (Ser allele) (Nematostella vectensis, UniProt A7UNT2 2-411); assay: protein-binding microarray (PBM); PBM: ~300 nM protein, 6 mM HEPES pH 7.8, 80 mM KCl, 0.5 mM EDTA, 0.5 mM EGTA, 6% glycerol, 35 ng/ul poly-dIdC, 1% milk, 1 h, room temperature; Ap Aiptasia and Nv Nematostella (sea anemones) / Co Capsaspora / Aq Amphimedon (sponge) / Dm Drosophila / Hu human; RHD is the Rel homology domain; high values mean tight binding; details: dsDNA, one strand shown
T1 sequence: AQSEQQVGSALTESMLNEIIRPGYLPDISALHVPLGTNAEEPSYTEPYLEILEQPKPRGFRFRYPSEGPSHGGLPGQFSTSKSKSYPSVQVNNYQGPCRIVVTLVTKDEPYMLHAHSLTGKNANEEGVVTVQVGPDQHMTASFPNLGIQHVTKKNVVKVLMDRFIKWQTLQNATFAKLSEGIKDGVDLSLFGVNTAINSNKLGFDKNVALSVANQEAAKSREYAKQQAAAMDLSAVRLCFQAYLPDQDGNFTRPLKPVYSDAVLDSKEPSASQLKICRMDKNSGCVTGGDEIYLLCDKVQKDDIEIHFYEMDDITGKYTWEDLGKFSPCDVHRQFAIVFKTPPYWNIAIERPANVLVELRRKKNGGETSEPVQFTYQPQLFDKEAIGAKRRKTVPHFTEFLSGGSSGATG

GST-Hu-p50 = GST-Hu-p50 (Homo sapiens, UniProt P19838 7-356); assay: as above; details: dsDNA, one strand shown
GST-Hu-p50, sequence (P19838 7-356): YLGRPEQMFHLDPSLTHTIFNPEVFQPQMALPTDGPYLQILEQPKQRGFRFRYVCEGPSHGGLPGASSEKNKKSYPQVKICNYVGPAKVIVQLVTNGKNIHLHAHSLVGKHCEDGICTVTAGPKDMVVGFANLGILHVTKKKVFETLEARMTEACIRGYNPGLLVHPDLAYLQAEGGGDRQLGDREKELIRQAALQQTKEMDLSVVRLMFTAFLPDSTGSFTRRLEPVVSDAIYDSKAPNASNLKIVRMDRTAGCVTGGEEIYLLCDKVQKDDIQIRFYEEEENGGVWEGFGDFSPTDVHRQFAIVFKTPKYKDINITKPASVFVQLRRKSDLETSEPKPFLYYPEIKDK

| Sequence | binding signal [1] [z-score] | binding signal (GST-Hu-p50) [z-score] |
| --- | --- | --- |
| CCGATTAACATCAGGACAGTCCCTGATGTTAATCGGGTCTTGATTCGCTTGACGCTGCTG | 2.87 | 4.04 |
| CCGATTAACATCAAGAAATTTCCTGATGTTAATCGGGTCTTGATTCGCTTGACGCTGCTG | 1.55 | 1.76 |
| CCGATTAACATCAAAAGAATCCCTGATGTTAATCGGGTCTTGATTCGCTTGACGCTGCTG | 2.43 | 3.14 |
| CCGATTAACATCAGGGAATGCCATGATGTTAATCGGGTCTTGATTCGCTTGACGCTGCTG | 2.41 | 1.54 |
| CCGATTAACATCAGGGGGAGAGATGATGTTAATCGGGTCTTGATTCGCTTGACGCTGCTG | 4.36 | 4.17 |
| CCGATTAACATCAGATGTCCCCCTGATGTTAATCGGGTCTTGATTCGCTTGACGCTGCTG | 4.47 | 3.96 |
| CCGATTAACATCAAAAAGTTCCCTGATGTTAATCGGGTCTTGATTCGCTTGACGCTGCTG | 5.17 | 4.09 |
| CCGATTAACATCAAACAATTCCCTGATGTTAATCGGGTCTTGATTCGCTTGACGCTGCTG | 5.01 | 3.72 |
| CCGATTAACATCAGGGAGTTCCATGATGTTAATCGGGTCTTGATTCGCTTGACGCTGCTG | 2.53 | 2.54 |
| CCGATTAACATCATTTATCCCGGTGATGTTAATCGGGTCTTGATTCGCTTGACGCTGCTG | 1.28 | 1.33 |
| CCGATTAACATCAGGGATACCCCTGATGTTAATCGGGTCTTGATTCGCTTGACGCTGCTG | 2.97 | 4.12 |
| CCGATTAACATCAGGCAAATCCCTGATGTTAATCGGGTCTTGATTCGCTTGACGCTGCTG | 1.09 | 1.9 |
| CCGATTAACATCAGTTCCCCCCATGATGTTAATCGGGTCTTGATTCGCTTGACGCTGCTG | 5.19 | 4.95 |
| CCGATTAACATCAGGTAATCCCATGATGTTAATCGGGTCTTGATTCGCTTGACGCTGCTG | 2.09 | 1.44 |
| CCGATTAACATCAAAAACTCCCATGATGTTAATCGGGTCTTGATTCGCTTGACGCTGCTG | 4.52 | 4.38 |
| CCGATTAACATCAGAATAACCCCTGATGTTAATCGGGTCTTGATTCGCTTGACGCTGCTG | 3.11 | 4.22 |
| CCGATTAACATCAGGGCAGCCCCTGATGTTAATCGGGTCTTGATTCGCTTGACGCTGCTG | 2.79 | 4.31 |
| CCGATTAACATCAGGATAATCCCTGATGTTAATCGGGTCTTGATTCGCTTGACGCTGCTG | 1.62 | 2.15 |
| CCGATTAACATCAACAGGGAAAATGATGTTAATCGGGTCTTGATTCGCTTGACGCTGCTG | 5.98 | 3.34 |
| CCGATTAACATCAGGGGCTACCCTGATGTTAATCGGGTCTTGATTCGCTTGACGCTGCTG | 2.1 | 3.35 |
| CCGATTAACATCAGTAACTCCCTTGATGTTAATCGGGTCTTGATTCGCTTGACGCTGCTG | 2.17 | 2.5 |
| CCGATTAACATCAGGGAAAACCATGATGTTAATCGGGTCTTGATTCGCTTGACGCTGCTG | 6.37 | 4.01 |
| CCGATTAACATCACGGGACTCCCTGATGTTAATCGGGTCTTGATTCGCTTGACGCTGCTG | 3.64 | 3.14 |
| CCGATTAACATCAGGGGAGGTACTGATGTTAATCGGGTCTTGATTCGCTTGACGCTGCTG | 4.46 | 3.17 |
| CCGATTAACATCAAGGTAATCCCTGATGTTAATCGGGTCTTGATTCGCTTGACGCTGCTG | 2.34 | 1.4 |

| Sequence | binding signal [1] [z-score] | binding signal (GST-Hu-p50) [z-score] |
| --- | --- | --- |
| CCGATTAACATCAAAGAAGCCCCTGATGTTAATCGGGTCTTGATTCGCTTGACGCTGCTG | 4.95 | 5.02 |
| CCGATTAACATCAAGTCCCCCAATGATGTTAATCGGGTCTTGATTCGCTTGACGCTGCTG | 3.54 | 4.25 |
| CCGATTAACATCAAGTTTACCCCTGATGTTAATCGGGTCTTGATTCGCTTGACGCTGCTG | 3.57 | 3.2 |
| CCGATTAACATCAGGGAAATAAATGATGTTAATCGGGTCTTGATTCGCTTGACGCTGCTG | 4.6 | 3.23 |
| CCGATTAACATCACGGGACTTCCTGATGTTAATCGGGTCTTGATTCGCTTGACGCTGCTG | 4.98 | 4.6 |
| CCGATTAACATCAGAAGTTTCCCTGATGTTAATCGGGTCTTGATTCGCTTGACGCTGCTG | 5.14 | 4.43 |
| CCGATTAACATCACTCCCTAAAATGATGTTAATCGGGTCTTGATTCGCTTGACGCTGCTG | 1.75 | 2.32 |
| CCGATTAACATCAGGGGGTGTACTGATGTTAATCGGGTCTTGATTCGCTTGACGCTGCTG | 3.99 | 4.44 |
| CCGATTAACATCAAAACAGCCCCTGATGTTAATCGGGTCTTGATTCGCTTGACGCTGCTG | 3.68 | 4.54 |
| CCGATTAACATCAGGGGGTCTACTGATGTTAATCGGGTCTTGATTCGCTTGACGCTGCTG | 2.55 | 3.36 |
| CCGATTAACATCAGGCGATTCCCTGATGTTAATCGGGTCTTGATTCGCTTGACGCTGCTG | 2.44 | 1.92 |
| CCGATTAACATCAGGGTGTTTTATGATGTTAATCGGGTCTTGATTCGCTTGACGCTGCTG | 2.32 | 4.01 |
| CCGATTAACATCATGGGGACGACTGATGTTAATCGGGTCTTGATTCGCTTGACGCTGCTG | 2.44 | 2.41 |
| CCGATTAACATCAAGGGAATCCCTGATGTTAATCGGGTCTTGATTCGCTTGACGCTGCTG | 5.4 | 4.17 |
| CCGATTAACATCAAATCACCCCCTGATGTTAATCGGGTCTTGATTCGCTTGACGCTGCTG | 5.42 | 4.62 |
| CCGATTAACATCAGGGGGGGTCATGATGTTAATCGGGTCTTGATTCGCTTGACGCTGCTG | 1.92 | 3.32 |
| CCGATTAACATCAGGGGAGTGTATGATGTTAATCGGGTCTTGATTCGCTTGACGCTGCTG | 4.51 | 3.04 |
| CCGATTAACATCAGGGGGCGCACTGATGTTAATCGGGTCTTGATTCGCTTGACGCTGCTG | 2.76 | 4.11 |
| CCGATTAACATCAAATTTTCCCATGATGTTAATCGGGTCTTGATTCGCTTGACGCTGCTG | 6.42 | 4.19 |
| CCGATTAACATCAGGGAACTTTATGATGTTAATCGGGTCTTGATTCGCTTGACGCTGCTG | 3.6 | 3.66 |
| CCGATTAACATCAATTTGGGAAATGATGTTAATCGGGTCTTGATTCGCTTGACGCTGCTG | 2.36 | 1.3 |
| CCGATTAACATCAGGGATTTTGATGATGTTAATCGGGTCTTGATTCGCTTGACGCTGCTG | 2.92 | 2.85 |
| CCGATTAACATCAGGAGTTTCCCTGATGTTAATCGGGTCTTGATTCGCTTGACGCTGCTG | 4.67 | 4.81 |
| CCGATTAACATCACATTTTCCCATGATGTTAATCGGGTCTTGATTCGCTTGACGCTGCTG | 5.22 | 3.45 |
| CCGATTAACATCAAATGACCCCCTGATGTTAATCGGGTCTTGATTCGCTTGACGCTGCTG | 2.69 | 2.89 |

| Sequence | binding signal [1] [z-score] | binding signal (GST-Hu-p50) [z-score] |
| --- | --- | --- |
| CCGATTAACATCAACATCCCCCCTGATGTTAATCGGGTCTTGATTCGCTTGACGCTGCTG | 5.5 | 4.91 |
| CCGATTAACATCAACACCCCCCCTGATGTTAATCGGGTCTTGATTCGCTTGACGCTGCTG | 3.82 | 3.88 |
| CCGATTAACATCAGAGTTTCCCATGATGTTAATCGGGTCTTGATTCGCTTGACGCTGCTG | 3.14 | 2.22 |
| CCGATTAACATCAAGTATTTCCCTGATGTTAATCGGGTCTTGATTCGCTTGACGCTGCTG | 5.24 | 3.64 |
| CCGATTAACATCAAATTCCCACTTGATGTTAATCGGGTCTTGATTCGCTTGACGCTGCTG | 3.95 | 3.73 |
| CCGATTAACATCAGGGGGTGTAATGATGTTAATCGGGTCTTGATTCGCTTGACGCTGCTG | 4.19 | 3.98 |
| CCGATTAACATCAGGAAAATACCTGATGTTAATCGGGTCTTGATTCGCTTGACGCTGCTG | 3.24 | 3.12 |
| CCGATTAACATCAAGAATTCCCATGATGTTAATCGGGTCTTGATTCGCTTGACGCTGCTG | 5.01 | 4.34 |
| CCGATTAACATCACATGGGAAACTGATGTTAATCGGGTCTTGATTCGCTTGACGCTGCTG | 2.7 | 1.26 |
| CCGATTAACATCAAAAATTCCGGTGATGTTAATCGGGTCTTGATTCGCTTGACGCTGCTG | 1.4 | 3.12 |
| CCGATTAACATCATAAGGGGTGTTGATGTTAATCGGGTCTTGATTCGCTTGACGCTGCTG | 1.09 | 1.44 |
| CCGATTAACATCAGGGGAGAACCTGATGTTAATCGGGTCTTGATTCGCTTGACGCTGCTG | 5.63 | 4.26 |
| CCGATTAACATCAAATAGGGAATTGATGTTAATCGGGTCTTGATTCGCTTGACGCTGCTG | 4.24 | 3.55 |
| CCGATTAACATCAGGAGTCTCCCTGATGTTAATCGGGTCTTGATTCGCTTGACGCTGCTG | 1.4 | 1.4 |
| CCGATTAACATCAAGCAATTCCCTGATGTTAATCGGGTCTTGATTCGCTTGACGCTGCTG | 3.87 | 2.99 |
| CCGATTAACATCAGGTAACTACCTGATGTTAATCGGGTCTTGATTCGCTTGACGCTGCTG | 1.88 | 1.3 |
| CCGATTAACATCAAATTGGGAAATGATGTTAATCGGGTCTTGATTCGCTTGACGCTGCTG | 2.19 | – |
| CCGATTAACATCAAGGGGGGTTATGATGTTAATCGGGTCTTGATTCGCTTGACGCTGCTG | 5.24 | – |
| CCGATTAACATCAGGGCCCCCCCTGATGTTAATCGGGTCTTGATTCGCTTGACGCTGCTG | 3.34 | 4.39 |
| CCGATTAACATCAGGGAAAAGAATGATGTTAATCGGGTCTTGATTCGCTTGACGCTGCTG | 4.96 | 2.53 |
| CCGATTAACATCAGCGAATTCCCTGATGTTAATCGGGTCTTGATTCGCTTGACGCTGCTG | 4.46 | 3.28 |
| CCGATTAACATCAGACTGGGAAATGATGTTAATCGGGTCTTGATTCGCTTGACGCTGCTG | 1.66 | 1.43 |
| CCGATTAACATCAAGGGAGTACCTGATGTTAATCGGGTCTTGATTCGCTTGACGCTGCTG | 4.41 | 2.56 |
